Screening data as filed in PubChem.
Compounds with a hit are over-represented: about 0.3% of the library has one in this group of screens.
S-ASM inh – blocks human secretory acid sphingomyelinase. placental ASM, HMU-PC fluorogenic substrate, 60 min. Potency, µM (doses to about 57.5 µM), without a hit: at the top dose activity change, negative = inhibition, actives largely listed as inhibitors. actives 0.006% (n = 340,000). AID 504937; also: potency is read from the fitted curve at half-maximal effect
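Steps: dispense placental human ASM, pin compound, wait 10 min at room temperature, add HMU-PC0 substrate at 9 uM final, incubate 60 min at 37 °C, add stop solution raising pH to 10, read fluorescence.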
CCT chaperon mod – modulators of cytosolic chaperonin (CCT/TRiC) activity. purified chaperonin ATPase assay, HTRF ADP detection, 30 min. activity change, % (no concentration beside the values), hits read low. actives 0.3% (n = 360,000); in the data active = activity change below about -30%; also: % is scaled to controls: 0 for no effect and ±100 for the full control effect
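Nucleotide hydrolysis assay: TRiC at 20–40 nM final (set by batch activity) with 10 uM ATP, 30 min at 37 °C, in presence of 76 uM compound. Detection by competitive ADP HTRF, 30 min ambient.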
Mm-Cpn inhibitor – blocks the Methanococcus maripaludis chaperonin Mm-Cpn; Potency, µM (doses to about 76.9 µM), for the others: at the top dose activity, negative = inhibition, usual class: inhibitors; actives 0.031% (n = 330,000); purified Mm-Cpn ATPase, ADP Transcreener TR-FRET; also: potency is read from the fitted curve at half-maximal effect; % is scaled to controls: 0 for no effect and ±100 for the full control effect; nearly all actives have a fitted effect of over 80% in size
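Reaction buffer contained 30 mM Tris pH 7.4, 100 mM KCl, 5 mM MgCl2 and 1 mM DTT. Mm-CPN (25 nM final) hydrolysed 10 uM ATP over 30 min at 37°C; ADP was read by HTRF.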
USP2a inh – inhibitors of human ubiquitin-specific protease USP2a; O75604; USP2 core, Ub-CHOP2 coupled fluorogenic reporter, 485/531; Potency, µM (highest dose often 38.3 µM), for inactives: at the highest dose activity change, negative = inhibition, hits mostly inhibitors; actives 0.01% (n = 330,000);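 also: potency is read from the fitted curve at half-maximal effect; plate controls were DMSO wells for no effect and full inhibition by NEM control for full effect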
Target sequence (O75604 whole entry, looked up): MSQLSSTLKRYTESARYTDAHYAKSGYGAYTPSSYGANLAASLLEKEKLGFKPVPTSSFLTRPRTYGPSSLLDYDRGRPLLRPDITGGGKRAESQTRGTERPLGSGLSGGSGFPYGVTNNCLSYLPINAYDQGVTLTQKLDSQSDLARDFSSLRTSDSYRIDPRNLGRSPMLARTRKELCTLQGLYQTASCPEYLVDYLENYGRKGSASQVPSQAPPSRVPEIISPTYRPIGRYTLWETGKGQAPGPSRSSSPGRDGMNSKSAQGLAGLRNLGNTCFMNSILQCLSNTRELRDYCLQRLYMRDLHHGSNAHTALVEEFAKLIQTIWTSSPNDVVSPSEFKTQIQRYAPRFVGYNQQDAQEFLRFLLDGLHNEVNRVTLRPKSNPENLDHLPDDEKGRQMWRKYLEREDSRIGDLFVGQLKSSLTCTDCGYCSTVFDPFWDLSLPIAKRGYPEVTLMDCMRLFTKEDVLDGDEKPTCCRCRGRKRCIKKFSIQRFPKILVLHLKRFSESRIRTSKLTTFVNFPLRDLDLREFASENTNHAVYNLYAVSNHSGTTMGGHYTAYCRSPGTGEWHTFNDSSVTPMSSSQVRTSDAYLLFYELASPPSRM
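Deubiquitinase activity read as fluorescence (485/531 nm) after Ub-CHOP2 cleavage activates the enterokinase reporter on its substrate; USP2 core 10nM, Ub-CHOP2 and substrate 25nM each, 30min compound preincubation then 60min RT; data normalized to NEM, curves fitted.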
* hit, by the source's call; ? = inconclusive; · = no result given. Unless noted, calls follow the shape of the dose curve; as a rule, active = well fitted curve in the direction sought with a large enough effect; inconclusive = small, poorly fitted or top-dose-only effect, or another doubt; inactive = no such curve, though single readings can be large; an effect the other way counts as inactive or inconclusive.

SMILES | S-ASM inh | CCT chaperon mod | Mm-Cpn inhibitor | USP2a inh
CCOC(=O)c1ccc(N2C(=O)CC(N3CCC(Nc4ccc(F)cc4)CC3)C2=O)cc1 (stereo unspecified) | -2% | -65* | -4% | 4%
CN(C)c1ccc(C(=O)N2CCNC(=O)C2CC(=O)Nc2ccc(F)cc2)cc1 (stereo unspecified) | -2% | 2 | -1% | -1%
CSc1nc(-c2ccccc2)nn1S(=O)(=O)c1ccccc1 | 5% | -50* | 2% | 1%
CC(=O)N1CCN(c2ccc(C(N)=O)cc2[N+](=O)[O-])CC1 | -1% | 1 | 0% | 0%
O=C(c1ccc2c(c1)OCO2)C1CCCN(C(=O)C2CCOCC2)C1 (stereo unspecified) | -3% | 1 | -3% | 0%
NC(=O)NC(=O)CN1C(=O)NC(c2ccccc2)(c2ccccc2)C1=O | 0% | 1 | 1% | 2%
CC(NC(=O)C1CC=CCC1C(=O)O)C1CC2CCC1C2 (stereo unspecified) | 3% | 0 | 0% | 1%
CCCN1CCC(NC(=O)CCc2nnc(Cc3cc(OC)ccc3OC)o2)CC1 | 0% | 1 | 0% | 2%
CC(C)N(C)NC(=S)Nc1ccccc1 | 1% | 0 | 1% | 3%
CCN(CC(=O)Nc1ccc(NC(C)=O)cc1)CC(=O)Nc1cccc(Cl)c1 | -3% | -71* | -4% | -1%
CCOc1ccc(NC(=O)Nc2ccc3c(c2)nnn3C)cc1 | -3% | -2 | -1% | 3%
Cc1nn(C2CCS(=O)(=O)C2)c(C)c1C=O (stereo unspecified) | -1% | -36* | -4% | 4%
COc1ccccc1NC(=O)C(C)OC(=O)CSCC(=O)Nc1cc(C)on1 (stereo unspecified) | 3% | 1 | -5% | 2%
Cc1n[nH]c(=S)n1-c1cccc(Cl)c1 | 7% | -55* | 1% | 0%
COc1ccc(/C=N/n2c(C)nc3sc(C)c(C)c3c2=O)cc1OC | 4% | 0 | -6% | 1%
S=C(CN1CCCC1=S)N1CCOCC1 | 0% | -2 | · | ·
CC(=O)N1CCN(C2=NC(=O)/C(=C/c3ccc(OS(=O)(=O)c4ccccc4)cc3)S2)CC1 | -19% | -79* | -6% | 1%
CCn1c(CNC(=O)C2CCCCC2)cc2ccccc21 | 2% | -52* | -5% | -1%
CCCN1CCC(NC(=O)CCc2nnc(-c3ccccc3)o2)CC1 | 0% | -70* | 0% | 0%
O=C(CSc1nc2cc(Cl)ccc2o1)N1CCOCC1 | 4% | -31* | -2% | -1%
Cc1nn(CC(=O)N2CCc3ccccc3C2)c(C)c1Cl | -3% | -80* | 4% | 2%
COc1ccc(C2CC(c3cccs3)=NN2C(=O)CSc2nc(=O)n3ccc(C)cc3n2)cc1 (stereo unspecified) | -7% | -46* | ? | -6%
COc1ccc(CCNCCC(=O)Nc2c(C)cc(C)cc2C)cc1OC | -7% | -1 | 1% | 5%
Cc1ccc(CCNS(=O)(=O)c2cnc[nH]2)cc1 | 4% | -39* | 1% | 2%
COc1ccc(C(=O)Nc2ccnn2C2CCN(Cc3cnn(C)c3)CC2)cc1 | 0% | 0 | 3% | 0%
SMILES | S-ASM inh | CCT chaperon mod | Mm-Cpn inhibitor | USP2a inh
c1csc(CNc2nc(-c3cccs3)nc3ccccc23)c1 | 10% | -1 | -17% | -9%
COc1ccc(/C=N/NC(=O)c2[nH]c3ccc(Br)cc3c2-c2ccccc2)c(C(=O)O)c1OC | ? | 1 | 1% | -9%
CC(=O)c1c(C)[nH]c(C(=O)/C(C#N)=C/c2cccc(C)c2)c1C | -1% | -1 | ? | -2%
CC(O)(C#CCN1CCCCC1)c1ccccc1 (stereo unspecified) | -1% | -1 | 0% | 1%
COc1ccc(CCNC(=O)CN(C)S(=O)(=O)c2ccc(OC)cc2)cc1 | -6% | 0 | 0% | 0%
CCOC(=O)CC1C(=O)NCCN1S(=O)(=O)c1cc(Cl)c(Cl)cc1Cl (stereo unspecified) | 0% | -1 | 0% | -1%
CC(C)(C)C(=O)COc1ccccc1[N+](=O)[O-] | 0% | -48* | 2% | 2%
O=C(O)COc1c(F)c(F)c(C(F)(F)F)c(F)c1F | 0% | -3 | 1% | 3%
N#CC1=C(SCC(=O)c2cc3ccccc3oc2=O)NC(=O)C(C#N)C12CCCC2 (stereo unspecified) | 0% | 2 | -9% | 12%
O=C(C[n+]1ccc(/C=C/c2ccccc2)cc1)c1ccc2c(c1)OCCO2 | 8% | -66* | -1% | -8%
C=CCn1c(=S)[nH]c2scc(-c3cccs3)c2c1=O | -2% | 1 | 50µM* | 11%
CCOC(=O)CNC(=S)N(Cc1ccccc1)Cc1cccnc1 | -1% | -34* | 1% | 2%
Cc1nc(NC(=S)NC(=O)c2ccccc2)sc1C | 3% | -33* | 0% | -1%
NS(=O)(=O)c1ccc(CNS(=O)(=O)c2cc(Cl)ccc2Cl)cc1 | -3% | -38* | 2% | 6%
CC(C)Cn1c(-c2cccnc2)nc2c1c(=O)[nH]c(=O)n2CC(C)C | -2% | 0 | -3% | 1%
Cc1ccc(F)cc1NCC(=O)Nc1ccc(Cl)cc1F | -1% | -47* | 1% | 0%
C[C@H](NC(N)=O)C(=O)OCC(=O)Nc1ccc(OC(F)F)cc1 | 2% | 1 | -2% | -2%
Cc1cc(C(=O)Nc2cccc3c2O[C@@H](CN(C)S(=O)(=O)c2ccccc2)[C@H](C)CN([C@@H](C)CO)C3=O)n(C)n1 | 3% | -3 | -1% | 5%
CCC1Sc2ccc(S(=O)(=O)Nc3ccc(OC)c(OC)c3)cc2NC1=O (stereo unspecified) | 5% | -35* | 2% | -1%
COc1ccc(N2CC(C(=O)N3CCC4(CC3)CC(=O)c3ccccc3O4)CC2=O)cc1 (stereo unspecified) | -1% | -56* | 2% | 1%
O=C1C(=O)N(CC2CCCO2)C(c2ccccc2[N+](=O)[O-])/C1=C(/O)c1ccccc1 (stereo unspecified) | -1% | -49* | 0% | -2%
Nc1ccc2c(c1Br)Cc1ccccc1-2 | ? | -41* | · | ·
CCOC(=O)c1sc2nc(C)nc(Nc3ccccc3)c2c1C | 10% | 1 | -1% | -2%
O=C(Nc1cc(S(=O)(=O)N2CCOCC2)ccc1N1CCCCC1)c1ccccc1Br | -1% | -33* | ? | -8%
CCOC(=O)Cn1c(-c2cccnc2Cl)nc2cc(C)c(C)cc21 | -3% | -34* | 0% | 0%
CN(C)c1ccc(NC(=O)C2C3C=CC(C3)C2C(=O)O)cc1 (stereo unspecified) | 2% | -2 | 25µM* | 0%
Cc1ccc(NC(=S)Nc2cccc(-c3n[nH]c(=S)o3)c2)cc1 | ? | 1 | 50µM* | 6%
